# JMJD2A Tudor inh – inhibitors of human JMJD2A Tudor domain | O75164 | AlphaScreen JMJD2A-Tudor / H3K4me3 peptide binding | Potency, µM (series often up to 114 µM), without a hit: at the top dose activity change, negative = inhibition, hits mostly inhibitors | hit rate 4.4% among 390,000; also: % is scaled to controls: 0 for no effect and ±100 for the full control effect; nearly all actives have a fitted effect of over 50% in size
# BAZ2B inh – inhibitors of human BAZ2B bromodomain; AID 504333; Q9UIF8; AlphaScreen BAZ2B-H3K14Ac peptide displacement; hit rate 4.4% among 360,000; Potency, µM (top dose mostly 114 µM), inactives show top-dose activity change, negative = inhibition, most hits filed as inhibitors; also: % is scaled to controls: 0 for no effect and ±100 for the full control effect; nearly all actives have a fitted effect of over 60% in size
#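 BAZ2B 50 nM plus b-H3(5-23)K14Ac 50 nM, PBS pH 7.4/0.01% Tween-20, 30 min RT; compound added (max 110 uM), 30 min RT; streptavidin donor/Ni-chelate acceptor beads 10 ug/mL final, 20 min dark; AlphaScreen read.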
# HP1b chromo inh – HP1-beta chromodomain-methylated histone interaction inhibition. hit rate 0.56% among 390,000. Potency, µM (highest dose often 114 µM), for inactives: at the highest dose activity change, negative = inhibition, most hits filed as inhibitors. P83916. AlphaScreen HP1-beta / biotin-H3K9me3 peptide binding; also: nearly all actives have a fitted effect of over 70% in size
#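 Compound inhibition of the preformed complex between 50 nM HP1-beta and 50 nM biotinylated H3K9me3 peptide was read by AlphaScreen. Buffer was PBS pH 7.4 with 0.01% Tween-20. Incubations ran 30 min at room temperature, with 10 ug/mL donor/acceptor beads.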
# G9a inh – blocks human histone lysine methyltransferase G9a; G9a H3K9 monomethylation, AlphaScreen, 2 h; AID 504332; Potency, µM (doses to about 102 µM), for inactives: top-dose activity, negative = inhibition, most hits filed as inhibitors; Q96KQ7; hit rate 8.8% among 350,000; also: % is scaled to controls: 0 for no effect and ±100 for the full control effect; nearly all actives have a fitted effect of over 75% in size
#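 AlphaScreen detection with an anti-monomethyl H3K9 antibody quantified product after a 2 h room-temperature reaction containing 500 nM biotinylated H3K9 peptide, 20 µM SAM and 20 nM enzyme, which had been preincubated 15 min with compound.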
# GLS inhibitor – blocks human kidney-isoform glutaminase activity. GLS enzymatic activity, qHTS titration. Potency, µM (top dose mostly 45.5 µM), inactives show top-dose activity change, negative = inhibition, hits mostly inhibitors. hit rate 0.21% among 410,000. AID 624170; also: % is scaled to controls: 0 for no effect and ±100 for the full control effect
#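 Human kidney-isoform GLS in 45 mM KH2PO4 pH 8.2, 0.02% Tween-20, with compound, started with 1mM L-Glutamine (added stock). Glutamate oxidase/HRP/Amplex red coupled fluorescence read at start and after 30 min at RT.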
# * marks the source's active call; other numbers are inactive results; ? = inconclusive; . = no result shown; [ ] = dose if it differs, or a comment. Compounds with a hit are over-represented: about 10% of the library has one in this group of screens. Calls follow the shape of the dose curve; as a rule, active = well fitted curve in the direction sought with a large enough effect; inconclusive = small, poorly fitted or top-dose-only effect, or another doubt; inactive = no such curve, though single readings can be large; an effect the other way counts as inactive or inconclusive. Potency is read from the fitted curve at half-maximal effect.
SMILES,JMJD2A Tudor inh,BAZ2B inh,HP1b chromo inh,G9a inh,GLS inhibitor
CCOc1ccccc1NCc1cc(=O)oc2cc(C)ccc12,?,-36%,-15%,45µM*,-14%
CC(=O)Nc1ccc(NC(=O)c2ccc(-c3ccc([N+](=O)[O-])cc3)o2)cc1,-10%,-11%,11%,.,-15%
COc1ccc(OC)c(-n2c(-c3cnccn3)n[nH]c2=S)c1,-15%,?,26%,10µM*,.
c1ccc(Cc2nnc3sc(-c4cccs4)nn23)cc1,-16%,11%,-28%,2.2µM*,?
Cc1ccc(-c2csc(NC(=O)CSc3nc(C)cc(=O)[nH]3)n2)cc1,?,?,11%,45µM*,-4%
Cc1nnc(NC2=NCCC2)o1,1%,79µM*,41%,9%[12.7 µM],-12%
O=C(NCCCN1CCOCC1)c1coc2ccccc2c1=O,1%,.,37%,12%[59 µM],6%
CN(C)CC1CC/C(=C\c2ccc(O)cc2)C1=O (stereo not given),89µM*,.,?,.,3%
Cc1ccn2c(-c3csc(NCc4ccccc4)n3)c(C)nc2c1,56µM*,32µM*,?,5µM*,10%
Cc1onc(-c2ccccc2)c1-c1n[nH]c(=S)n1-c1ccccc1Cl,-28%,-26%,22%,23%[0.501 µM],-8%
COc1ccc(-c2sc(Nc3ccccc3)n[n+]2-c2ccc(F)cc2)cc1Br,?,-12%,7%,?,1%
SC(COCc1ccccc1)CN1CCN(Cc2ccc3c(c2)OCO3)CC1 (stereo not given),?,?,5%,22µM*,6%
Cc1cccc(CSc2cn(CC(=O)N3CCCCCC3)c3ccccc23)c1,-2%,-25%,53%,-13%[59 µM],-4%
Fc1ccc(CN2CCN(c3ncccn3)CC2)c(F)c1,18µM*,4%,-24%,.,1%
Cc1ccc(NC(=O)C(OC(=O)c2ccc(F)cc2)c2ccccc2)cc1Cl (stereo not given),-12%,4%,32%,21%[59 µM],-4%
COc1cccc(N(CC(=O)N2CCC(C)CC2)S(=O)(=O)c2ccc(C)cc2)c1,-24%,-1%,8%,-20%[59 µM],-2%
CC1CCN(C2=NC(=O)/C(=C/c3ccccc3F)S2)CC1,-22%,-39%,-4%,17%,-1%
COc1ccc(-n2c(N)c(C(=O)NCc3ccco3)sc2=S)cc1,-27%,-5%,10%,?,0%
Cc1ccc(S(=O)(=O)N2CC=C(C(=O)NCc3ccccc3)CC2)cc1,-4%,0%,43%,40µM*,2%
C(=N\Nc1ccccc1)/c1ccc(N2CCOCC2)cc1,?,-33%[57.1 µM],2%,4µM*,3%
CC(C)(C)c1cc(CCC(=O)N2CCC2)cc(C(C)(C)C)c1O,-6%,89µM*,31%,100%,-18%
Fc1ccc2c(c1)NC(c1ccncc1)=NC(c1cccs1)=N2,?,-36%,4%,-28%[59 µM],13%
CC[n+]1c(/C=C/Nc2ccccc2)sc2ccccc21,-18%,-6%,19%,7.9µM*,22%
O=C(NCCc1ccc(Cl)cc1)c1ccc(CS(=O)(=O)Cc2ccc(F)cc2)o1,-3%,6%,16%,-13%[59 µM],-3%
Cc1ccsc1C1C=C(c2cccc(Br)c2)Nc2ncnn21 (stereo not given),-13%,20%,61%,10µM*,-4%
SMILES,JMJD2A Tudor inh,BAZ2B inh,HP1b chromo inh,G9a inh,GLS inhibitor
COC(=O)c1ccc(OCC(=O)Nc2ccccc2C(=O)NC2CC2)cc1,-1%,-3%,64%,22%[12.7 µM],3%
NC(=O)CSc1nnc(NC(=O)c2ccc(S(=O)(=O)N3CCOCC3)cc2)s1,-1%,-5%,38%,.,-2%
N#Cc1cc(NC(=O)c2ccc(F)cc2)c(=O)n2c1[nH]c1ccccc12,.,-12%,.,3.5µM*,.
CCN(CC)S(=O)(=O)c1ccc(C(=O)OCC(=O)NCc2ccco2)cc1,?,50µM*,-17%,?,-23%
Cc1nc2sc(C(c3ccco3)N3CCN(c4cccc(Cl)c4)CC3)c(O)n2n1 (stereo not given),?,?,-17%,13µM*,30%
O=C(COc1ccc(Cl)cc1)Nc1ccc2[nH]ncc2c1,-24%,-3%,15%,19%[59 µM],-12%
COC(=O)c1cc(C(=O)c2cccc(Cl)c2Cl)cn1C,39%,5%,29%,28%,3%

# Screening results deposited in PubChem BioAssay by National Center for Advancing Translational Sciences (NCATS).
